From PubChem BioAssay (Tox21)
Values joined by “and” are separate entries in the source; they are usually repeats but may differ in a detail not shown here. Identical values can stand only once. Inconclusive results are not listed. Where a call stands in place of a potency, no number is given. Unmarked numbers belong to inactive results. Active and inactive are the calls of the source. Unless noted, the call rests on the fitted dose curve; in most records, active means well fitted curve in the direction sought with a large enough effect in the repeat runs; inconclusive means weak or mixed curves; inactive means no such curve, though single readings can be large; an effect the other way counts as inactive or inconclusive.

What was measured:
[1] = qHTS assay to identify small molecule antagonists of the thyroid receptor (TR) signaling pathway - cell viability counter screen (AID 743064); further: nearly all actives have a fitted effect of over 50% in size
In short: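 In rat pituitary GH3.TRE-Luc reporter cells co-exposed to compound and 1 nM T3 for 23.5 h, cytotoxicity was assessed with CellTiter-Fluor in the same wells, read by fluorescence.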

[2] = qHTS assay to identify small molecule antagonists of the thyroid receptor (TR) signaling pathway (AID 743065); further: nearly all actives have a fitted effect of over 55% in size
In short: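 Antagonism measured as loss of luciferase signal in GH3 cells stably carrying a TRE-luciferase reporter, co-treated with compound and T3 (1 nM final) for 23.5 h at 37 C. Viability was read in the same well by CellTiter-Fluor.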

[3] = test system: thyroid hormone receptor (rat, GH3 cells); assay: qHTS assay to identify small molecule agonists of the thyroid receptor (TR) signaling pathway (AID 743066; calls by dose curve)
[4] = target: Estrogen receptor (Homo sapiens) (UniProt P03372); assay: qHTS assay to identify small molecule antagonists of the estrogen receptor alpha (ER-alpha) signaling pathway (AID 743069; active means well fitted curve in the direction sought with a large enough effect in the signal ratio in the repeat runs, not every such curve was filed as active; the % refers to the signal ratio)
In short: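 Antagonist mode: compounds in DMSO were co-added with 17beta-estradiol to ER-alpha-bla HEK293 cells (2% charcoal-stripped serum) and left 18 h at 37C. Reporter inhibition was measured as FRET fluorescence after 2 h LiveBLAzer substrate at room temperature.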

[5] = qHTS assay to identify small molecule antagonists of the estrogen receptor alpha (ER-alpha) signaling pathway - cell viability counter screen (AID 743074; calls by dose curve;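 further: HEK293 cells carrying ER-alpha-UAS-bla reporter stimulated with 17beta-estradiol; nearly all actives have a fitted effect of over 45% in size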)
[6] = target: Estrogen receptor (Homo sapiens) (UniProt P03372); assay: qHTS assay to identify small molecule agonists of the estrogen receptor alpha (ER-alpha) signaling pathway (AID 743075; calls by dose curve;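 further: HEK293 GripTite cells with ER-alpha and UAS-driven beta-lactamase reporter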; further: potency means the concentration at half of the fitted maximal effect)
[7] = target: Estrogen receptor (Homo sapiens) (UniProt P03372); assay: qHTS assay to identify small molecule agonists of the estrogen receptor alpha (ER-alpha) signaling pathway using the BG1 cell line (AID 743079); conditions: BG1Luc4E2 cells, ERE-luciferase agonist, 22 h; further: nearly all actives have a fitted effect of over 20% in size; further: potency means the concentration at half of the fitted maximal effect
[8] = qHTS assay to identify small molecule antagonists of the estrogen receptor alpha (ER-alpha) signaling pathway using the BG1 cell line (AID 743080; calls by dose curve;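 further: BG1 cells stimulated with 17beta-estradiol alongside compound; nearly all actives have a fitted effect of over 25% in size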)
In short: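 After 5 days in phenol-red-free 10% charcoal-stripped FBS medium, BG1-Luc-4E2 cells were seeded, left 24 h at 37 C, co-treated with compounds and 17beta-estradiol for 21.5 h, then assayed for viability and luciferase.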

[9] = qHTS assay to identify small molecule antagonists of the estrogen receptor alpha (ER-alpha) signaling pathway using the BG1 cell line - cell viability counter screen (AID 743081);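 further: compound given together with 17beta-estradiol as the ER stimulus; nearly all actives have a fitted effect of over 45% in size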
[10] = target: Aromatase (Homo sapiens) (UniProt P11511); assay: qHTS assay to identify aromatase inhibitors (AID 743083); further: nearly all actives have a fitted effect of over 55% in size
Aromatase (Homo sapiens), sequence (P11511 whole entry, looked up): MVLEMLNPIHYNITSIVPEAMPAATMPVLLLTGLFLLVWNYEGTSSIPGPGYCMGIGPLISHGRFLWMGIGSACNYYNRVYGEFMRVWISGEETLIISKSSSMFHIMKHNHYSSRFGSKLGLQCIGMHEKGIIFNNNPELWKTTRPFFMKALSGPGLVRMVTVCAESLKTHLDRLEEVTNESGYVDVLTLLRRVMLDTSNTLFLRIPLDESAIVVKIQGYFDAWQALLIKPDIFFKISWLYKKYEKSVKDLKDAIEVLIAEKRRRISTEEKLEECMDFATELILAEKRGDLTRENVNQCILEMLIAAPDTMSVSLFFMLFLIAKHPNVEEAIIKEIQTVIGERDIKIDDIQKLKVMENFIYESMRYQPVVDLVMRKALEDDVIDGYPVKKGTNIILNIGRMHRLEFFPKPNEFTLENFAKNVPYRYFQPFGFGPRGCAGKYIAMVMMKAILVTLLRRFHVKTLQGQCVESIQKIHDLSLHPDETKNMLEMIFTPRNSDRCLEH

Estrogen receptor (Homo sapiens), sequence (P03372 whole entry, looked up): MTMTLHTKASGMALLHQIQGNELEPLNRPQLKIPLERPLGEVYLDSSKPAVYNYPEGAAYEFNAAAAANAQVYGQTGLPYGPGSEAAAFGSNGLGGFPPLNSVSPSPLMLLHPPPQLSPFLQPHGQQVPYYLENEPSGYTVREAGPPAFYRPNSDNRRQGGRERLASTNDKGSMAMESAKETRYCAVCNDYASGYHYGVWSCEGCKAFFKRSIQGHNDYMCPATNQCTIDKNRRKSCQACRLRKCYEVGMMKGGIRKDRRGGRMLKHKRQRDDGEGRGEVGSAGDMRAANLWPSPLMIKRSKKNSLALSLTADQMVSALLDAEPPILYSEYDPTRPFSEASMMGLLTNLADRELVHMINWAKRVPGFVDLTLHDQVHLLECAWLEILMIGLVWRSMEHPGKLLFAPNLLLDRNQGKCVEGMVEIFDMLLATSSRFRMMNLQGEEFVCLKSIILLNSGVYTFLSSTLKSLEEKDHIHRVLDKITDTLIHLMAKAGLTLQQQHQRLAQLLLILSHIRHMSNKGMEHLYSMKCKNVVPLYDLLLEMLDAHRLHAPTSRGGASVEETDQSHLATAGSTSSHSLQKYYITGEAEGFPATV

## CSc1nc(N=[N+]=[N-])nc(NC(C)C)n1
[1]
  Potency: inactive
[2]
  Potency: inactive
[3]
  Potency: inactive
[4]
  Potency: inactive
[5]
  outcome: inactive
[6]
  Potency: inactive
[7]; at 70.3 µM (top of the series)
  activation: 2.14%
[8]
  Potency: inactive
[9]
  Potency: inactive
[10]
  Potency: inactive

## CCCCP(CCCC)CCCC
[1]
  Potency: inactive
[2]
  Potency: inactive
[3]
  Potency: inactive
[4]
  Potency: inactive
[5]
  outcome: inactive
[6]
  Potency: inactive
[7]; at 70.3 µM (top of the series)
  activation: 0.877%
[8]
  Potency: inactive
[9]
  Potency: inactive
[10]
  Potency: inactive

## CCCCCCI
[1]
  Potency: inactive
[2]
  Potency: inactive
[3]
  Potency: inactive
[4]
  Potency: inactive
[5]
  outcome: inactive
[6]
  Potency: inactive
[7]; at 70.3 µM (top of the series)
  activation: 1.45%
[8]
  Potency: inactive
[9]
  Potency: inactive
[10]
  Potency: inactive

## CCC(C)n1c(=O)[nH]c(C)c(Br)c1=O (configuration not stated)
[1]
  Potency: inactive
[2]
  Potency: inactive
[3]
  Potency: inactive
[4]
  Potency: inactive
[5]
  outcome: inactive
[6]
  Potency: inactive
[7]; at 70.3 µM (top of the series)
  activation: 1.5%
[8]
  Potency: inactive
[9]
  Potency: inactive
[10]
  Potency: inactive

## [O]=[Cd]
[1]
  Potency: inactive
[2]
  Potency: inactive
[3]
  Potency: inactive
[4]
  Potency: inactive
[5]
  outcome: inactive
[6]
  Potency: inactive
[7]; at 70.3 µM (top of the series)
  activation: -13.8% and 18.3%
[8]
  Potency: inactive
[9]
  Potency: inactive
[10]
  Potency: inactive

## CCOP(=O)(N=C1SCCS1)OCC
[1]
  Potency: inactive
[2]
  Potency: inactive
[3]
  Potency: inactive
[4]
  Potency: inactive
[5]
  outcome: inactive
[6]
  Potency: inactive
[7]; at 70.3 µM (top of the series)
  activation: -3.11%
[8]
  Potency: inactive
[9]
  Potency: inactive
[10]
  Potency: inactive

## O=[N+]([O-])c1cc(Cl)c(Cl)c(Cl)c1
[1]
  Potency: inactive
[2]
  Potency: inactive
[3]
  Potency: inactive
[4]
  Potency: inactive
[5]
  outcome: inactive
[6]
  Potency: inactive
[7]; at 70.3 µM (top of the series)
  activation: 9.06%
[8]
  Potency: inactive
[9]
  Potency: inactive
[10]
  Potency: inactive

## Cc1cccc(C#N)c1
[1]
  Potency: inactive
[2]
  Potency: inactive
[3]
  Potency: inactive
[4]
  Potency: inactive
[5]
  outcome: inactive
[6]
  Potency: inactive
[7]
  Potency: 68.2 µM (active)
[8]
  Potency: inactive
[9]
  Potency: inactive
[10]
  Potency: inactive

## COP(=S)(OC)Oc1c(Cl)cc(C)cc1Cl
[1]
  Potency: inactive
[2]
  Potency: inactive
[3]
  Potency: inactive
[4]
  Potency: inactive
[5]
  outcome: inactive
[6]
  Potency: inactive
[7]
  Potency: 30.6 µM (active)
[8]
  Potency: inactive
[9]
  Potency: inactive
[10]
  Potency: inactive

## O=C(N[C@H]1CN2CCC1CC2)c1cc2ccoc2cn1
[1]
  Potency: inactive
[2]
  Potency: inactive
[3]
  Potency: inactive
[4]
  Potency: inactive
[5]
  outcome: inactive
[6]
  Potency: inactive
[7]; at 70.3 µM (top of the series)
  activation: -3.48%
[8]
  Potency: inactive
[9]
  Potency: inactive
[10]
  Potency: inactive

## COC(=O)C(c1ccccc1)C1CCCCN1 (configuration not stated)
[1]
  Potency: inactive
[2]
  Potency: inactive
[3]
  Potency: inactive
[4]
  Potency: inactive
[5]
  outcome: inactive
[6]
  Potency: inactive
[7]; at 70.3 µM (top of the series)
  activation: 2.44% and -6.09%
[8]
  Potency: inactive
[9]
  Potency: inactive
[10]
  Potency: inactive

## O=C(O)c1cccc(Cl)c1
[1]
  Potency: inactive
[2]
  Potency: inactive
[3]
  Potency: inactive
[4]
  Potency: inactive
[5]
  outcome: inactive
[6]
  Potency: inactive
[7]; at 70.3 µM (top of the series)
  activation: 2.91%
[8]
  Potency: inactive
[9]
  Potency: inactive
[10]
  Potency: inactive

## OC(c1ccc(F)cc1)(c1cncnc1)c1ccccc1Cl (configuration not stated)
[1]
  Potency: inactive
[2]
  Potency: inactive
[3]
  Potency: inactive
[4]
  Potency: inactive
[5]
  outcome: inactive
[6]
  Potency: 49 µM [activator] (active)
[8]
  Potency: inactive
[9]
  Potency: inactive

## CC1(C)CON(Cc2ccccc2Cl)C1=O
[1]
  Potency: inactive
[2]
  Potency: inactive
[3]
  Potency: inactive
[4]
  Potency: inactive
[5]
  outcome: inactive
[6]
  Potency: inactive
[8]
  Potency: inactive
[9]
  Potency: inactive
[10]
  Potency: inactive

## O=[N+]([O-])c1ccc(CBr)cc1
[1]
  Potency: inactive
[2]
  Potency: inactive
[3]
  Potency: inactive
[4]
  Potency: inactive
[5]
  outcome: inactive
[6]
  Potency: inactive
[7]; at 95 µM (top of the series)
  activation: 2.58%
[8]
  Potency: inactive
[9]
  Potency: inactive
[10]
  Potency: inactive

## CCCCOC(=O)[C@@H](C)Oc1ccc(Oc2ccc(C#N)cc2F)cc1
[1]
  Potency: inactive
[2]
  Potency: inactive
[3]
  Potency: inactive
[5]
  outcome: inactive
[6]
  Potency: inactive
[7]; at 70.3 µM (top of the series)
  activation: -4.38%
[8]
  Potency: inactive
[9]
  Potency: inactive
[10]
  Potency: inactive

## ClCC(Cl)Cl
[1]
  Potency: inactive
[2]
  Potency: inactive
[3]
  Potency: inactive
[5]
  outcome: inactive
[8]
  Potency: inactive
[9]
  Potency: inactive
[10]
  Potency: inactive

## COc1ccc(C(=O)N2CCCC2=O)cc1
[1]
  Potency: inactive
[2]
  Potency: inactive
[3]
  Potency: inactive
[5]
  outcome: inactive
[9]
  Potency: inactive
[10]
  Potency: inactive

## O=[N+]([O-])c1ccc2c3c(cccc13)CC2
[1]
  Potency: inactive
[2]
  Potency: inactive
[3]
  Potency: inactive
[5]
  outcome: inactive
[6]
  Potency: inactive
[7]; at 70.3 µM (top of the series)
  activation: -4.67%
[8]
  Potency: inactive
[9]
  Potency: inactive
[10]
  Potency: inactive

## CCCCCCBr
[1]
  Potency: inactive
[2]
  Potency: inactive
[3]
  Potency: inactive
[5]
  outcome: inactive
[9]
  Potency: inactive
[10]
  Potency: inactive

## [As]#[In]
[1]
  Potency: inactive
[2]
  Potency: inactive
[3]
  Potency: inactive
[5]
  outcome: inactive
[9]
  Potency: inactive
[10]
  Potency: inactive

## O=C(Nc1ccccc1)c1ccccc1I
[1]
  Potency: inactive
[2]
  Potency: inactive
[3]
  Potency: inactive
[5]
  outcome: inactive
[6]
  Potency: inactive
[7]; at 70.3 µM (top of the series)
  activation: 0.753%
[8]
  Potency: inactive
[9]
  Potency: inactive

## COC(=O)c1ccccc1S(=O)(=O)NC(=O)N(C)c1nc(C)nc(OC)n1
[1]
  Potency: inactive
[2]
  Potency: inactive
[3]
  Potency: inactive
[4]
  Potency: inactive
[5]
  outcome: inactive
[6]
  Potency: inactive
[8]
  Potency: inactive
[9]
  Potency: inactive
[10]
  Potency: inactive

## CC(Cl)(Cl)[N+](=O)[O-]
[1]
  Potency: inactive
[2]
  Potency: inactive
[3]
  Potency: inactive
[4]
  Potency: inactive
[6]
  Potency: inactive
[7]; at 70.3 µM (top of the series)
  activation: -5.99%
[8]
  Potency: inactive
[9]
  Potency: inactive
[10]
  Potency: inactive

## O=NN1CCCCC1
[1]
  Potency: inactive
[2]
  Potency: inactive
[3]
  Potency: inactive
[5]
  outcome: inactive
[9]
  Potency: inactive
[10]
  Potency: inactive
